PMP22 txn = Cell-based coincidence reporter assay to measure PMP22 gene transcription in S16 Pmp22-F2sN cells - Primary screen; S16 Pmp22-F2sN Schwann cells, FLuc/NLuc coincidence luminescence, 24 h; Potency, µM (titrated, usually from 57.5 µM), inactives show at the top dose activity change, negative = inhibition, actives largely listed as inhibitors; 2% of 43,000 active; active = clear falling dose curves in both reporters; inconclusive = both reporters move, but less clearly or upward; inactive = either reporter flat; the % is the NLuc reporter signal
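Luminescent read-out of sequential FLuc and NLuc signals from a reporter embedded in the Pmp22 3' UTR of S16 Schwann cells, taken after 24 h compound exposure at 37C; compounds reducing both signals score as inhibitors of expression.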
mTORC1 inh = Acumen qHTS Assay for Inhibitors of the mTORC1 Signaling Pathway in MEF (Tsc2-/-, p53-/-) Cells: Sytravon; Potency, µM (titrated, usually from 38.3 µM), for inactives: top-dose activity change, negative = inhibition, usual class: inhibitors; 0.78% of 44,000 active; Tsc2-/- p53-/- MEF, phospho-rpS6 immunofluorescence/PI, 24 h; AID 493208, 2011;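 also: plate controls were DMSO for no effect and rapamycin for full effect; nearly all actives have a fitted effect of over 50% in size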
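Tsc2-/-, p53-/- MEFs (empty-vector stable line) in DMEM + 10% FBS were treated with compounds 24 h at 37 degree Celsius, fixed, and immunostained for phospho-rpS6 (Alexa-488) with propidium iodide counterstain. Laser-scanning cytometry gave % positive cells, normalized against 7.5 nM rapamycin and DMSO.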
S16 F2sN tox = Cell viability qHTS assay in S16 Pmp22-F2sN cells | S16 Pmp22-F2sN Schwann cells viability, CellTiter-Glo, 24 h | Potency, µM (series often up to 57.5 µM), without a hit: at the highest dose activity change, negative = cytotoxicity, usual class: cytotoxic | 0.48% of 43,000 active | AID 1508642, 2021; also: nearly all actives have a fitted effect of over 65% in size
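Used to flag compounds lowering reporter output through toxicity, this quantitative HTS measures ATP-based CellTiter-Glo luminescence in S16 Pmp22-F2sN Schwann cells after 24 h compound exposure at 37C.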
SKOV3 invasion = Primary qHTS assay for Inhibitors of ovarian cancer metastasis using an organotypic tumor microenvironment (TME) model | SKOV3ip1-GFP adhesion/invasion on 3D omental model, fluorescence | Potency, µM (highest dose often 45.8 µM), for inactives: at the highest dose activity change, negative = inhibition, most hits filed as inhibitors | 0.1% of 46,000 active;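 also: plate controls were DMSO wells for no effect and tomatine positive control wells for full effect; nearly all actives have a fitted effect of over 65% in size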
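A 3D layer of primary human omental fibroblasts, mesothelial cells, fibronectin and collagen I, grown 48 hr, received SKOV3ip1-GFP cells in serum-free medium plus compounds at 0.36-46 umol/L. After 2 hr RT and 16 hr 37 C, fixed adherent GFP cells were counted; normalized to DMSO and tomatine.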
p53null 32C kill = qHTS Screen for Compounds that Selectively Target Cancer Cells with p53 Mutations: Cytotoxicity of p53 Null Cells at the Permissive Temperature | H1299-neo p53 null cells, ATP luminescence, 24 h, 32C | Potency, µM (doses to about 46.1 µM), for the others: at the top dose activity change, negative = cytotoxicity, most hits filed as cytotoxic | 0.62% of 55,000 active;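 also: 0% = DMSO only and -100% = full killing by 100 µM tamoxifen; nearly all actives have a fitted effect of over 55% in size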
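Luminescent ATP readout gave cell viability of p53-null H1299-neo cells after a 24 h compound exposure at the permissive 32C. Titrations ran up to 46 uM, and AC50s were fitted with the standard Hill equation.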
p53null 39C tox = qHTS Screen for Compounds that Selectively Target Cancer Cells with p53 Mutations: Cytotoxicity of p53 Null Cells at the Nonpermissive Temperature; H1299 p53-null (neo) cells, 39C, ATPlite viability, 24 h; Potency, µM (series often up to 46.1 µM), without a hit: at the highest dose activity, negative = cell killing, most hits filed as cytotoxic; 0.97% of 55,000 active; AID 904, 2007;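 also: 0% = DMSO only and -100% = full killing by 100 µM tamoxifen; nearly all actives have a fitted effect of over 50% in size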
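Following overnight plating at 37C (600 cells/well), H1299-neo or H1299-p53A138V cells are dosed up to 46 uM. Incubation lasts 24 hr at 39C before ATP detection.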
* hit, by the source's call; i = inactive; u = inconclusive; x = no result given; [ ] = remark or other dose. Most compounds without a hit are left out; they make up all but 3.1% or so of the library. Unless noted, calls follow the shape of the dose curve; as a rule, active = well fitted curve in the direction sought with a large enough effect; inconclusive = small, poorly fitted or top-dose-only effect, or another doubt; inactive = no such curve, though single readings can be large; an effect the other way counts as inactive or inconclusive. Unless noted, % is scaled to controls: 0 for no effect and ±100 for the full control effect; potency is read from the fitted curve at half-maximal effect.

SMILES	PMP22 txn	mTORC1 inh	S16 F2sN tox	SKOV3 invasion	p53null 32C kill	p53null 39C tox
Cc1ccc(C(=O)Nc2cc3cc(Cl)ccc3oc2=O)cc1	6.5µM*	5%	-6%	i	12%	-25%
COc1ccc([C@@H]2CC(=O)c3c(O)cc(O[C@@H]4O[C@H](CO[C@@H]5O[C@@H](C)[C@H](O)[C@@H](O)[C@@H]5O)[C@@H](O)[C@H](O)[C@@H]4O)cc3O2)cc1O	x	x	x	-1%	x	x
CC1CCn2c(nc3cc(C(=O)NCCc4ccccc4)ccc32)C1 (configuration not stated)	25%	2%	13%	i	13µM*	25µM*
CCCOc1ccc(C(=O)Nc2cccc(NC(=O)c3ccc(Cl)cc3Cl)c2)cc1	u	-10%	14µM*	u	u	u
CCCCN(CC)CCCNC(=O)C1CCN(c2nc3ccc(CC)cc3s2)CC1	u	7.4µM*	u	u	u	13µM*
COc1ccc2nc(-c3ccc(N)cc3)[nH]c2c1	x	x	x	x	13µM*	u
Cc1cccc(-n2ccnc2SCC(=O)Nc2nc3ccccc3s2)c1	-48%	-1%	10%	i	-4%	-6%
CCC(C(=O)NC1CCCCC1)n1c(SCc2cccc(C)c2)nc2ccncc21 (configuration not stated)	u	-7%	-12%	i	13µM*	7.9µM*
COc1ccccc1NC(=O)c1c(NCc2ccc(OC)c(OC)c2OC)sc2c1CCCC2	5µM*	-10%	u	13%	35%	27%
Cc1ccccc1CS(=O)(=O)c1ncc(Cl)c(C(=O)Nc2nnc(C(C)C)s2)n1	7µM*	9.3µM*	u	u	6%	u
Cc1ccc2nc(-c3ccc(N4CCOCC4)cc3)c(Nc3ccccc3C)n2c1	u	-2%	-17%	-26%	u	5µM*
Nc1ncnc2c1c(-c1cccc(OCc3ccccc3)c1)cn2C1CC(CN2CCC2)C1 (configuration not stated)	x	x	x	3%	x	x
CCCCNC(=O)c1ccc2c(c1)N=C(CC)c1ccccc1S2	12µM*	u	u	6%	-3%	u
Cc1nc2c(C(=O)NCCc3ccccc3)c[nH]n2c(=O)c1Cc1ccc(F)cc1Cl	u	-14%	9%	8%	13µM*	u
COc1cc(C2c3c(-c4cc(C)ccc4O)n[nH]c3C(=O)N2Cc2ccco2)cc(OC)c1OC (configuration not stated)	-12%	8%	19%	4%	26%	5%
COc1cc(OC)c(C=CS(=O)(=O)Cc2ccc(OC)c(NCC(=O)O)c2)c(OC)c1	x	x	x	24%	x	x
COc1ccc(-n2ncc3c(N4CCCCC4)ncnc32)cc1	x	x	x	x	2.5µM*	4µM*
Cc1ccc(C)c(-c2nnc(NC(=O)c3ccc4c(c3)OCCO4)o2)c1	u	0%	u	i	-12%	7.9µM*
CCN1CCc2nc3sc(C(=O)Nc4cccc(Cl)c4C)c(N)c3cc2C1	12µM*	u	u	-6%	-4%	u
O=S(=O)(Nc1cc(F)ccc1F)c1ccc2[nH]c3c(c2c1)CCCCC3	u	-16%	8%	u	29%	10%
C[C@H](NC(=O)Cc1cc(F)cc(F)c1)C(=O)N[C@@H]1C(=O)N(C)c2ccccc2-c2ccccc21	x	x	x	38%	x	x
COc1ccc(S(=O)(=O)Nc2cccc(-c3ccc(N4CCCCC4)nn3)c2)cc1F	x	-1%	x	-11%	13µM*	20µM*
Cc1cc(N2CCN(C)CC2)nc2ccc(NC(=O)c3ccc(C(C)(C)C)cc3)cc12	u	5.8µM*	u	u	25µM*	13µM*
NC(=O)c1ccc(-c2nc(-c3ccc4c(c3)OCCO4)c(-c3ccccn3)[nH]2)cc1	x	x	x	7%	x	x
COc1ccc(S(=O)(=O)Nc2ccc3oc4c(c3c2)CCCC4)cc1	-19%	u	1%	-21%	42%	22µM*
SMILES	PMP22 txn	mTORC1 inh	S16 F2sN tox	SKOV3 invasion	p53null 32C kill	p53null 39C tox
CNC(=O)c1cc(Oc2ccc(NC(=O)Nc3ccc(Cl)c(C(F)(F)F)c3)c(F)c2)ccn1	x	x	x	-26%	x	x
CCOc1cc(C(c2c(C)[nH]n(-c3ccccc3)c2=O)c2c(C)[nH]n(-c3ccccc3)c2=O)ccc1O	9.5µM*	7%	-3%	u	4%	-12%
CNC(=O)c1ccc(C)c(-n2c(C)cc(OCc3ccc(F)cc3F)c(Br)c2=O)c1	x	x	x	5%	x	x
CSc1ccc(C(=O)Nc2ccc(-c3nc4ccccc4s3)c(O)c2)cc1	-33%	0%	1%	-18%	-2%	3%
COc1cc(Cl)c(C)cc1NC(=O)C1CCN(c2nc3ccccc3n3cccc23)CC1	u	15µM*	-6%	-2%	u	32µM*
CC(=O)Nc1nc(C)c(-c2ccc(Cl)c(S(=O)(=O)NCCO)c2)s1	x	x	x	-13%	x	x
CC(C)N(CCCNC(=O)Nc1ccc(C(C)(C)C)cc1)C[C@H]1O[C@@H](n2cc(Br)c3c(N)ncnc32)[C@H](O)[C@H]1O	x	x	x	-26%	x	x
CCOC(=O)c1ccc(N2C(=O)c3n[nH]c(C)c3C2c2cccc(Br)c2)cc1 (configuration not stated)	u	16µM*	u	-5%	17%	u
CCc1ccc(S(=O)(=O)Nc2cccc(-c3ccc(N4CCCCC4)nn3)c2)s1	x	0%	x	0%	16µM*	13µM*
CC(C)c1onc(-c2c(Cl)cccc2Cl)c1COc1ccc(C=Cc2cccc(C(=O)O)c2)c(Cl)c1	x	x	x	26%	x	x
CCOC(=O)COc1ccc(/C=C(\C#N)c2nc3ccc(C)cc3[nH]2)cc1OC	8.9µM*	-6%	8.9µM*	-7%	u	u
